# Measurements published in PubChem BioAssay (EPA / NIEHS).
# Records with an inconclusive call do not appear. Calls of active or inactive are those of the source. The calls were made as follows: active = hit-call score of the fitted dose curve at least 0.9, where 1 is the maximum; inconclusive = response in the unintended direction; inactive = score below 0.9.
# Biological target: Nuclear receptor subfamily 1 group I member 2 (Homo sapiens) (UniProt O75469)
# Experiment: ATG_PXR_TRANS: Attagene TRANS-FACTORIAL HepG2 Assay for human Pregnane X Receptor (PXR) (AID 2283008)
# Outline: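 Transactivation by exogenous PXR–GAL4 fusion measured as reporter transcript induction after 24 h compound treatment of transfected human HepG2 cells. Read-out via RT-PCR and capillary electrophoresis of labelled fragments, fitted upward relative to DMSO.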
# Sequence of Nuclear receptor subfamily 1 group I member 2 (Homo sapiens) (O75469 whole entry, looked up): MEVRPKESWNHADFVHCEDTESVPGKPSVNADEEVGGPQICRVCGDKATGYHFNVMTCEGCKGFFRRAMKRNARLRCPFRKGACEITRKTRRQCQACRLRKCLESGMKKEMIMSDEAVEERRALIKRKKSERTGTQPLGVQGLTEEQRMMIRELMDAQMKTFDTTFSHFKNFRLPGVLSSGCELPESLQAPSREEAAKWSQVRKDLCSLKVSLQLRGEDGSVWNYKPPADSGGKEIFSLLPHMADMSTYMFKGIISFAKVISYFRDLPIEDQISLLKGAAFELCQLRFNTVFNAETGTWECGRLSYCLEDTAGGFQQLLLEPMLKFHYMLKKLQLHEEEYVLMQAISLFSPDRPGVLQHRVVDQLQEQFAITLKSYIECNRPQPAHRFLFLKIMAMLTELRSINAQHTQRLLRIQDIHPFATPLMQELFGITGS
SMILES,outcome,AC50
Clc1cccc(Cl)n1,inactive,–
CCCCC(CC)COC(=O)/C=C\C(=O)OCC(CC)CCCC (stereo not drawn),–,4.17 µM (active)
Cc1ccc2n[nH]nc2c1,inactive,–

# Biological target: human Retinoic Acid Receptor gamma (RARg), RARG (gene 5916) (UniProt P13631)
# Sequence (P13631 whole entry, looked up): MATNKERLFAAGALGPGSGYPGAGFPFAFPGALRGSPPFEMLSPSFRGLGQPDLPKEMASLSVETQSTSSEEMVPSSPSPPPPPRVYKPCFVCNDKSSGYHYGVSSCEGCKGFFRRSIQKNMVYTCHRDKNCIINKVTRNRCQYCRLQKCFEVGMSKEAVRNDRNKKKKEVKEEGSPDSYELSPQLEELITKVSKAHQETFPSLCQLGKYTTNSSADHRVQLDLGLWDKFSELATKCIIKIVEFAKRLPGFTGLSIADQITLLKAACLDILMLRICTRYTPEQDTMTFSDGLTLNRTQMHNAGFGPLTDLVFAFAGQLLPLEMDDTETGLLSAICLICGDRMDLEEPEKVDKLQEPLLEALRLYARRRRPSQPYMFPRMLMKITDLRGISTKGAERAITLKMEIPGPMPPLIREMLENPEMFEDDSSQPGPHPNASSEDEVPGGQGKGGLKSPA
# Experiment: ATG_RARg_TRANS: Attagene TRANS-FACTORIAL HepG2 Assay for human Retinoic Acid Receptor gamma (RARg) (AID 2283009)
# Outline: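 Transactivation of exogenous RARg-Gal4 fusion measured as reporter transcript induction after 24 h in transfected HepG2 cells. RNA reverse-transcribed, amplified, fluorescently labeled and resolved by capillary electrophoresis; increase relative to DMSO.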
row,SMILES,outcome
1,O=C(O)CN(CCN(CC(=O)O)CC(=O)O)CCN(CC(=O)O)CC(=O)O,inactive
2,CC1CCC(C(C)CS)CC1S (stereo not drawn),inactive
3,O=c1cc(-c2ccccc2)oc2cc(O)cc(O)c12,inactive
4,O=C[C@H](O)[C@H](O)[C@H](O)CO,inactive
5,O=C1CCCCCCCCCCOCCCCO1,inactive
6,CCCCCC(CO)CCC (stereo not drawn),inactive

# Biological target: human RAR-related Orphan Receptor beta (RORb), RORB (gene 6096) (UniProt Q92753)
# Sequence (Q92753 whole entry, looked up): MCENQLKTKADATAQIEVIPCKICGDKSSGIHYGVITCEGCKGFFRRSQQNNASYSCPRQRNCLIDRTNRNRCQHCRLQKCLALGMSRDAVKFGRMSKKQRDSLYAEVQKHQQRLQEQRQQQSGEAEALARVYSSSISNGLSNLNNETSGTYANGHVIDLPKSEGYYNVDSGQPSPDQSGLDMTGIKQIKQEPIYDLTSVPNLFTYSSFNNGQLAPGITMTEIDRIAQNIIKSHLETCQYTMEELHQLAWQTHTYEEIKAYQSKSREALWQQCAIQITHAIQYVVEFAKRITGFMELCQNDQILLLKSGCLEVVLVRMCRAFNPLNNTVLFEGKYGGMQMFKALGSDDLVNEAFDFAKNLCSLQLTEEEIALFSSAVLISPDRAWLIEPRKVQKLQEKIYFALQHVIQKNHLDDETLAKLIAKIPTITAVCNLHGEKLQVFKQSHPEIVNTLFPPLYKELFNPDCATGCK
# Experiment: ATG_RORb_TRANS: Attagene TRANS-FACTORIAL HepG2 Assay for human RAR-related Orphan Receptor beta (RORb) (AID 2283010)
# Outline: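 Read-out is reporter mRNA induction, quantified by RT-PCR with fluorescent capillary electrophoresis, 24 h post-dose in transiently transfected HepG2 expressing exogenous NR-Gal4 chimera. Activity fitted upward versus DMSO.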
row,SMILES,outcome
1,O=C1CCCCCCCCCCCCCCO1,inactive
2,O=C(O)CN(CCN(CC(=O)O)CC(=O)O)CCN(CC(=O)O)CC(=O)O,inactive
3,NCCNCCN,inactive
4,C#C[C@]1(O)CC[C@H]2[C@@H]3CCC4=Cc5oncc5C[C@]4(C)[C@H]3CC[C@@]21C,inactive
5,O=C1CCCCCCCCCCOCCCCO1,inactive
6,C=C(C)C(=O)O[C@H]1C[C@@H]2CC[C@@]1(C)C2(C)C,inactive
7,c1ccc2c(c1)c1cccc3ccc4cccc2c4c31,inactive
8,Nc1cc([N+](=O)[O-])ccc1O,inactive
9,CCCCCC(CO)CCC (stereo not drawn),inactive
